From PubChem BioAssay AID1345085 (National Center for Advancing Translational Sciences (NCATS), 2018)
Records with an inconclusive call do not appear. Active and inactive are the calls of the source. Calls follow the shape of the dose curve; as a rule, active = well fitted cell-killing curve with a large enough effect; inconclusive = small, poorly fitted or top-dose-only effect, or effect the other way; inactive = no such curve, though single readings can be large or run the other way. *1 amine or outer side, *2 acyl side, *3 side chain or, on linkers, in order; H or OH if unused. Where a SMILES comes first, the peptide text is derived from it. Bridges are numbered along the chain shown (N, C = ends). Roman numbers before positions name the chains, in order. [ ]: non-standard residue; d: D form. Actinocin(9to1) = Cc1c2oc3c(C)ccc(C(=O)[*:1])c3nc-2c(C(=O)[*:2])c(N)c1=O; NMeV = CN[C@H](C(=O)O)C(C)C; Sar = CNCC(=O)O

system: CASKI; assay: Confirmatory qHTS for gynecologic anti-cancer compounds from libraries of approved drugs and bioactive compounds; conditions: gynecologic cancer cell panel viability, ATPlite luminescence, 48 h; series mostly up to 57.6 µM; also: nearly all actives have a fitted effect of over 55% in size
Outline: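 1,000 cells/well; 16 h pre-incubation 37 C, 5% CO2; pin-transferred cpd in DMSO, 11 conc (1:3), 57.5 uM–0.977 nM; 48 h; ATPlite, 15 min RT; luminescence → IC50.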
% is scaled to controls: 0 for no effect and ±100 for the full control effect; potency is read from the fitted curve at half-maximal effect.

SMILES | Potency | activity change, negative = viability loss
CCC1=CC2CN(C1)Cc1c([nH]c3ccccc13)[C@@](C(=O)OC)(c1cc3c(cc1OC)N(C)[C@H]1[C@@](O)(C(=O)OC)[C@H](OC(C)=O)[C@]4(CC)C=CCN5CC[C@]31[C@@H]54)C2 (stereo partly drawn) | inactive | –
Nc1ccccc1NC(=O)c1ccc(CNc2nccc(-c3cccnc3)n2)cc1 | 8.63 µM (active) | –
O=c1[nH]c(=O)n([C@H]2C[C@H](O)[C@@H](CO)O2)cc1C(F)(F)F | 9.68 µM (active) | –
CCS(=O)(=O)N1CCN(c2ccc(Nc3ncc(C(N)=O)c(NC4CC4)n3)cc2)CC1 | 10.9 µM (active) | –
CCOc1cc2ncc(C#N)c(Nc3ccc(F)c(Cl)c3)c2cc1NC(=O)/C=C/CN(C)C | 8.63 µM (active) | –
CCC(=O)N1CCN(c2ccc(-n3c(=O)ccc4cnc5ccc(-c6cnc7ccccc7c6)cc5c43)cc2C(F)(F)F)CC1 | – | -25.9% [at 10.7 µM] (inactive)
CC(C)C[C@H](NC(=O)[C@H](Cc1ccccc1)NC(=O)c1cnccn1)B(O)O | 0.0343 µM (active) | –
Cc1cnc(Nc2ccc(CN3CCOCC3)cc2)nc1Nc1cccc(S(=O)(=O)NC(C)(C)C)c1 | 4.85 µM (active) | –
CC(C)c1nn(-c2c(Cl)cccc2Cl)c2nc(Cc3ccc(OCCO)cc3)[nH]c(=O)c12 | 0.137 µM (active) | –
Nc1nc(Cl)nc2c1ncn2C1OC(CO)C(O)C1F (stereo not drawn) | 1.22 µM (active) | –
Cc1ccc(C(=O)Nc2cccc(C(F)(F)F)c2)cc1-c1ccc2nc(NCCN3CCOCC3)ncc2c1 | 12.2 µM (active) | –
CN(C)C(CCOc1cccc2ccccc12)c1ccccc1 (stereo not drawn) | inactive | –
CCc1c2c(nc3ccc(O)cc13)-c1cc3c(c(=O)n1C2)COC(=O)[C@]3(O)CC | 0.153 µM (active) | –
Cc1cc(CN2CCN(c3c(Br)cnc4nc(-c5ccc(N6CCN(C)CC6)cc5)[nH]c34)CC2)no1 | 27.3 µM (active) | –
COc1ccc(-c2ccc3c(N4CCOCC4C)nc(N4CCOCC4C)nc3n2)cc1CO (stereo not drawn) | inactive | –
c1nc2nc(Nc3ccc(N4CCOCC4)cc3)nc(NC3CCCCC3)c2[nH]1 | 7.49 µM (active) | –
COCCOc1nc(-c2ccc(Cl)c(Cl)c2)n(-c2ccc(NC(=O)CCl)cc2)n1 | inactive | –

SMILES | Potency | activity change, negative = viability loss
CN1CCN(c2ccc(OC(F)(F)F)c(Nc3ncc4c(n3)-c3c(c(C(N)=O)nn3CCO)CC4)c2)CC1 | inactive | –
Cc1nc(N)ncc1-c1nc(N2CCOCC2)c2sc(C(C)(C)O)cc2n1 | 0.769 µM (active) | –
CNC(=O)c1nn(C)c2c1C(C)(C)Cc1cnc(Nc3ccc(N4CCN(C)CC4)cc3)nc1-2 | 10.9 µM (active) | –
Cc1cc(C(C)Nc2ccccc2C(=O)O)c2nc(N3CCOCC3)cc(=O)n2c1 (stereo not drawn) | 6.85 µM (active) | –
Cc1cc(C2CCCCC2)n(O)c(=O)c1 | 3.96 µM (active) | –
CCOC(=O)C1=C(C)NC2=C(C(=O)CC(C)(C)C2)C1c1ccc(-c2ccccc2)cc1 (stereo not drawn) | inactive | –
COc1cc2c(Oc3ccc(-c4cnc(Nc5ccc(F)cc5)n(C)c4=O)cc3F)ccnc2cc1OCCCN1CCOCC1 | inactive | –
COc1cc(Nc2ncc(F)c(Nc3ccc4c(n3)N(COP(=O)(O)O)C(=O)C(C)(C)O4)n2)cc(OC)c1OC | 5.44 µM (active) | –
CNC(=O)c1ccccc1Sc1ccc2c(/C=C/c3ccccn3)n[nH]c2c1 | 13.7 µM (active) | –
CCN1C[C@H](C)n2c(c(O)c3c(=O)n(Cc4ccc(F)c(Cl)c4)nc(C(=O)NC)c32)C1=O | inactive | –
Cc1c2oc3c(C)ccc(C(=O)N[C@@H]4C(=O)N[C@H](C(C)C)C(=O)N5CCC[C@H]5C(=O)N(C)CC(=O)N(C)[C@@H](C(C)C)C(=O)O[C@@H]4C)c3nc-2c(C(=O)N[C@@H]2C(=O)N[C@H](C(C)C)C(=O)N3CCC[C@H]3C(=O)N(C)CC(=O)N(C)[C@@H](C(C)C)C(=O)O[C@@H]2C)c(N)c1=O (I: T[dV]P[Sar][NMeV] / II: T[dV]P[Sar][NMeV]; ester I:1-I:C, II:1-II:C; linker I:N-II:N via Actinocin(9to1)) | 0.611 µM (active) | –
Cc1ccc(C(=O)Nc2ccc(CN3CCN(C)CC3)c(C(F)(F)F)c2)cc1C#Cc1cnc2cccnn12 | 21.7 µM (active) | –
O=c1c2ccccc2nc2n1CCc1c-2[nH]c2ccccc12 | inactive | –
Cn1cc(-c2ccc3ncc(Cc4ccc5ncccc5c4)n3n2)cn1 | inactive | –
CC(C)C[C@H](NC(=O)[C@H](CCc1ccccc1)NC(=O)CN1CCOCC1)C(=O)N[C@@H](Cc1ccccc1)C(=O)N[C@@H](CC(C)C)C(=O)[C@@]1(C)CO1 | 9.68 µM (active) | –
Cn1c(=O)c(-c2c(Cl)cccc2Cl)cc2cnc(Nc3cccc(C(=O)O)c3)nc21 | 3.06 µM (active) | –
